# Inconclusive results are not listed. A call without a number means that no potency is given here. Activity calls are given as the source filed them. Calls follow the shape of the dose curve; as a rule, active = well fitted inhibition curve with a large enough effect; inconclusive = small, poorly fitted or top-dose-only effect; inactive = no such curve, though single readings can be large or run the other way.
# Target: Retinaldehyde dehydrogenase 3 (Homo sapiens) (UniProt P47895)
# Test: qHTS for Inhibitors of the Aldehyde Dehydrogenase Family (ALDH1A3) Primary screen (AID 2061315)
# Settings: ALDH inhibition qHTS; series mostly up to 56 µM
Compound,Potency,"activity change, negative = inhibition"
Cc1cc(C(=O)N2Cc3cnn(C)c3Nc3ccccc32)ccc1CNC(=O)N1CCN(Cc2cc(O)cc(O)c2)CC1,inactive,
CC(C)[C@@H](C(=O)O)N1Cc2c(cc(O)c3c2O[C@]2(C3)[C@H](C)CCC3C(C)(C)[C@H](O)[C@H](O)C[C@@]32C)C1=O (stereo not given in full),inactive,
O=C(Nc1ccc(-c2ccncc2)cc1)N[C@H](CO)c1ccccc1,inactive,
C=C1C(=O)O[C@@H]2C[C@@]3(C)C[C@@H](O)C[C@H](C)C3=C[C@H]12,inactive,
CC1=CC(=O)[C@]2(O[C@@H]3O[C@@H](C)[C@H](O)[C@@H](O)[C@H]3OC(=O)/C=C/c3ccccc3)C=CO[C@@H](O[C@@H]3O[C@H](CO)[C@@H](O)[C@H](O)[C@H]3O)[C@H]12,inactive,
C/C=C(/C)C(=O)OC1C2OC2C2(CO2)C2C3OC(=O)C(C)C3CCC12C (stereo not given),inactive,
CC(=O)O[C@H]1CC[C@@]2(CI)C(=CC[C@@H]3[C@@H]2CC[C@]2(C)[C@@H]([C@H](C)CCCC(C)C)CC[C@@H]32)C1,,5.91% [at 11.2 µM] (inactive)
CC(C)(O)c1ccc2c(c1)C(=O)CC1[C@](C)(CO)CCC[C@]21C (stereo not given in full),inactive,
CN1CCN(Cc2ccc(-c3cnc4[nH]cc(-c5ccc6[nH]ccc6c5)c4c3)cc2)CC1,inactive,
C=C(C)[C@H]1C[C@@H](O)C(=C)CC[C@@H](O)C(=C)[C@@H](O)C1,inactive,
Nc1ncnc2c1c(-c1ccc(Cl)cc1)nn2-c1cccc(-c2cnnn2Cc2cccc(-c3ccccc3)c2)c1,inactive,
COC(=O)C1=COC(O[C@@H]2O[C@H](CO)[C@@H](O)[C@H](O)[C@H]2O)[C@@H]2[C@@](C)(O)[C@@H](OC(=O)/C=C/c3ccccc3)C[C@]12O (stereo not given in full),inactive,
Fc1cccc(CN(C2=NCCN2)c2c(Cl)cccc2Cl)c1,inactive,
CC1=C[C@H]2[C@@H](CC1=O)[C@H](C)C[C@H](O)[C@H]2C(C)C,inactive,
CC1C(OC(=O)c2ccccc2)C(O)C2C(C(=O)O)=COC(OC3OC(CO)C(O)C(O)C3O)C12 (stereo not given),inactive,
CC1=C2C(=O)O[C@@H](c3ccoc3)[C@]2(C)CCC1,inactive,
C[C@H]1C(=O)N2c3ccccc3[C@@]3(O)C[C@@H]4C(=O)N[C@](C)(c5nc6ccccc6c(=O)n54)N1[C@@H]23,inactive,
CC[C@H](C)/C=C(C)/C=C/C1=CC2=C(Cl)C(=O)[C@](C)(O)[C@H](OC(C)=O)[C@H]2CO1,inactive,
CC(C)(O)C1=CCC23COC(C2)C(O)(C(=O)O)CCC13 (stereo not given),inactive,
C=C[C@H]1[C@H](O[C@@H]2O[C@H](CO)[C@@H](O)[C@H](O)[C@H]2O)OC=C(C(=O)OC)[C@H]1C[C@@H]1c2cc(O)c(O)cc2CCN1C(C)=O,inactive,

Compound,Potency,"activity change, negative = inhibition"
CC(=O)/C=C/C1(O)C(C)=CC(=O)CC1(C)C (stereo not given),inactive,
CC(=O)O[C@@H]1[C@@H](OC(=O)/C=C/c2ccccc2)[C@@H](OC(C)=O)[C@H](O[C@H]2[C@@H]3C=CO[C@@H](O[C@@H]4O[C@H](CO)[C@@H](O)[C@H](O)[C@H]4O)[C@@H]3[C@@]3(CO)O[C@@H]23)O[C@H]1C,inactive,
C[C@@H]1O[C@@H](O[C@H]2[C@H](OC(=O)[C@]34CCC(C)(C)C[C@H]3C3=CCC5[C@@]6(C)CC[C@H](O[C@@H]7O[C@H](CO[C@@H]8OC[C@H](O)[C@H](O)[C@H]8O)[C@@H](O)[C@H](O)[C@H]7O)C(C)(C)C6CC[C@@]5(C)[C@]3(C)C[C@H]4O)OC[C@@H](O)[C@@H]2O)[C@H](O)[C@H](O[C@@H]2OC[C@](O)(CO)[C@H]2O)[C@H]1O[C@@H]1OC[C@H](O)[C@H](O[C@@H]2OC[C@@H](O)[C@H](O)[C@H]2O)[C@H]1O (stereo not given in full),,10.7% [at 11.2 µM] (inactive)
O=C(Nc1ccn[nH]1)c1c(F)cccc1F,inactive,
Cc1cc(CS(=O)(=O)c2ccccc2)cc(OCc2ccc(CN3CCC[C@H]3CO)cc2)c1,inactive,
CC(=O)O[C@@H]1[C@H](O[C@@H]2O[C@H](CO)[C@@H](O)[C@H](O)[C@H]2O)[C@@H](O[C@@H]2O[C@@H](C)[C@H](O)[C@@H](O[C@@H]3O[C@H](CO)[C@@H](O)[C@H](O)[C@H]3O)[C@H]2O)[C@H](OC(=O)[C@]23CCC(C)(C)C[C@H]2C2=CCC4[C@@]5(C)C[C@H](O)[C@H](O[C@@H]6O[C@H](C(=O)O)[C@@H](O)[C@H](O)[C@H]6O)[C@@](C)(C(=O)O)C5CC[C@@]4(C)[C@]2(C)CC3)O[C@@H]1C (stereo not given in full),,-6.53% [at 11.2 µM] (inactive)
COc1c(C)c2c(c(O)c1C/C=C(\C)CC/C=C(\C)CCC(=O)O)C(=O)OC2,inactive,
CCNc1nc(Nc2cc(F)c(C(=O)N3CCOCC3)cc2OC)ncc1C(F)(F)F,inactive,
CC1(C)[C@@H](O[C@H]2O[C@H](C(=O)O)[C@@H](O)[C@H](O)[C@H]2O[C@@H]2O[C@H](C(=O)O)[C@@H](O)[C@H](O)[C@H]2O)CC[C@]2(C)[C@H]3C(=O)C=C4[C@@H]5C[C@@](C)(C(=O)O)CC[C@]5(C)CC[C@@]4(C)[C@]3(C)CC[C@@H]12,inactive,
COc1c2c(c(C)c3c1C(=O)OC3)O[C@@]1(C)CC(O)C(C(C)(C)O)[C@](C)(CCC(=O)O)[C@H]1C2 (stereo not given in full),inactive,
C/C(=C/C=C\C=C\Cc1cnco1)[C@@H](O)C(C)(C)C(N)=O,inactive,
C=C1C(OC(C)=O)CCC2(C)CC3(OC)OC(=O)C(C)=C3CC12 (stereo not given),inactive,
Cc1ccc(C2(COC(=O)C(C)C)CO2)c(OC(=O)C(C)C)c1 (stereo not given),inactive,
Cc1occc(=O)c1O[C@@H]1O[C@H](CO[C@@H]2OC[C@](O)(CO)[C@H]2O)[C@@H](O)[C@H](O)[C@H]1O,inactive,
CC(=O)OC1C(O)C2C(C)C3=CC(=O)OC3(O)CC2C2(C)CCCC(C)(CO)C12 (stereo not given),inactive,
NC(N)=NC(=O)c1cnn(-c2cccc3ncccc23)c1C1CC1,inactive,
CC1(C)CCCC2(C)C1C(O)C=C(CO)C2(O)C(=O)O (stereo not given),inactive,
C[C@]12CCC[C@](C)(C(=O)O)C1[C@@H](O)[C@@H](O)C13CC(CCC12)C(CO)(O[C@@H]1O[C@H](CO)[C@@H](O)[C@H](O)[C@H]1O)C3 (stereo not given in full),inactive,
COc1cc2c(c(OC)c1CC=C(C)C)C[C@H](c1ccc(O)c(CC=C(C)C)c1O)CO2,inactive,
CC(=O)OC1CC(C(C)(C)O)OC2CCC3(C)OC4=C(C(=O)C=C5C(C)C(OC(C)=O)C6(C)C(C)OC546)C(O)C3C12C (stereo not given),inactive,
